Results: the supplement of paper PMC10646978
± gives the standard deviation.

Legend:
Details in all cases: modulator concentration 10 µM
[1] = system: RAW-Dual (murine macrophage reporter line); test: NF-kB reporter (SEAP) activity fold change vs agonist alone; higher = enhanced NF-kB activity
Outline: (§1)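 RAW-Dual murine macrophage reporter cells were plated at 50 000 per well in 384-well plates, pin-transferred compound to 10 μM final, and pre-incubated for 1 hour at 37 °C before a PRR agonist was added and the cells incubated overnight. NF-κB activity was read from supernatant SEAP with QUANTI-Blue at 620 nm absorbance, and IRF activity from Lucia luciferase with QUANTI-Luc by luminescence. Each signal was expressed as fold change by dividing by the mean agonist-only control on the same plate. Two replicate plates were averaged, with errors obtained by propagation.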

[2] = system: RAW-Dual (murine macrophage reporter line); test: IRF reporter (Lucia luciferase) activity fold change vs agonist alone; higher = enhanced IRF activity
Outline: as §1

[3] = system: RAW-Dual (murine macrophage reporter line); test: viability score (confluency relative to resting cells, overnight) (fraction); higher = more viable, active = viable (0.7 or more)
Outline: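 RAW-Dual macrophages in 384-well plates were exposed overnight to compound at 10 μM final. Confluency was imaged with IncuCyte, and two confluency masks were generated with IncuCyte software over all imaged wells. The viability score is confluency expressed relative to resting cells. Compounds were called viable if both masks exceeded 70% of resting cells.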

[4] = agonist: CpG ODN 1826 0.5 ug/mL

Row | SMILES | NF-kB reporter [1, 4] | NF-kB reporter ([1]; agonist: LPS 0.1 ug/mL) | NF-kB reporter ([1]; agonist: MPLA […]) | IRF reporter ([2]; agonist: 3'3'-cGAMP 10 ug/mL) | IRF reporter ([2]; agonist: LPS 0.1 ug/mL) | IRF reporter ([2]; agonist: MPLA […]) | viability score [3]
1 | C[C@@H]1CC[C@H]2[C@@H](C)C(=O)O[C@@H]3O[C@@]4(C)CC[C@@H]1[C@]32OO4 | 0.961 ± 0.086 | 0.916 ± 0.052 | 1.11 ± 0.11 | 1.04 ± 0.048 | 1.13 ± 0.065 | 1.17 ± 0.099 | 0.985 (active)
2 | CC(NC(C)(C)C)C(=O)c1cccc(Cl)c1.Cl (stereo unspecified) | 0.906 ± 0.1 | 1.09 ± 0.11 | 0.99 ± 0.048 | 0.986 ± 0.065 | 0.955 ± 0.1 | 0.904 ± 0.14 | 0.998 (active)
3 | COc1cc(CNCCc2ccc(OC)c(OC)c2)cc(OC)c1 | 0.973 ± 0.078 | 0.959 ± 0.14 | 0.989 ± 0.093 | 1.02 ± 0.032 | 1.22 ± 0.13 | 1.45 ± 0.18 | 1.02 (active)
4 | CCOC(=O)Nc1ccc(NCc2ccc(F)cc2)cc1N | 0.882 ± 0.039 | 1.09 ± 0.086 | 0.936 ± 0.051 | 0.893 ± 0.044 | 1.2 ± 0.33 | 1.33 ± 0.51 | 1.01 (active)
5 | CCC1(c2ccc(N)cc2)CCC(=O)NC1=O (stereo unspecified) | 1.22 ± 0.091 | 1.04 ± 0.052 | 1.06 ± 0.089 | 1.12 ± 0.26 | 0.913 ± 0.077 | 0.939 ± 0.083 | 0.996 (active)
6 | CN1C(=O)NC(=O)C(=Cc2cc(Br)cc(Cl)c2O)C1=O | 0.19 ± 0.019 | 0.505 ± 0.026 | 1.32 ± 0.63 | 0.537 ± 0.042 | 1.11 ± 0.078 | 0.942 ± 0.079 | 1.01 (active)
7 | CC(=O)OC1CCC2(C)C(CCC3C4CCC(=O)C4(C)CCC32)C1 (stereo unspecified) | 1.22 ± 0.29 | 1.06 ± 0.054 | 1.02 ± 0.089 | 0.939 ± 0.032 | 1.21 ± 0.19 | 1.11 ± 0.18 | 1.01 (active)
8 | c1cc2c(cc1C1OCC3C(c4ccc5c(c4)OCO5)OCC13)OCO2 (stereo unspecified) | 0.745 ± 0.22 | 1.16 ± 0.058 | 1.1 ± 0.082 | 0.841 ± 0.041 | 1.22 ± 0.17 | 1.24 ± 0.12 | 1 (active)
9 | CCC1(O)C(=O)OCc2c1cc1n(c2=O)Cc2cc3ccccc3nc2-1 (stereo unspecified) | 0.948 ± 0.074 | 0.912 ± 0.069 | 0.889 ± 0.092 | 1.04 ± 0.033 | 1.24 ± 0.2 | 1.41 ± 0.24 | 0.974 (active)
10 | Cc1ccc(-c2nn(-c3ccccc3)cc2C=C2C(=O)NC(=O)NC2=O)o1 | 1 ± 0.094 | 1.07 ± 0.066 | 1 ± 0.08 | 1.01 ± 0.037 | 1.42 ± 0.23 | 1.16 ± 0.072 | 1.01 (active)
11 | COc1cc2c(cc1O)CC1c3c(cc(O)c(OC)c3-2)CCN1C (stereo unspecified) | 0.916 ± 0.23 | 0.96 ± 0.078 | 0.924 ± 0.092 | 0.881 ± 0.03 | 1.17 ± 0.16 | 1.12 ± 0.11 | 0.999 (active)
12 | CC[C@@]1(O)C(=O)OCc2c1cc1n(c2=O)Cc2cc3ccccc3nc2-1 [Prestw-200] | 1.33 ± 0.23 | 1.75 ± 0.17 | 2.95 ± 0.72 | 3.06 ± 0.081 | 2.05 ± 0.42 | 2.66 ± 0.37 | 0.768 (active)
13 | CCCC(=O)c1ccc(N2CCNCC2)c(F)c1 | 0.404 ± 0.023 | 1.12 ± 0.069 | 0.961 ± 0.082 | 0.861 ± 0.043 | 1.4 ± 0.14 | 1.66 ± 0.18 | 0.951 (active)
14 | CCC1(c2c[nH]cn2)Cc2ccccc2C1.Cl | 0.752 ± 0.1 | 1.11 ± 0.082 | 0.863 ± 0.05 | 1 ± 0.05 | 1.25 ± 0.11 | 1.07 ± 0.081 | 0.976 (active)
15 | Cl.N=C(N)NN | 0.983 ± 0.15 | 1.02 ± 0.29 | 0.917 ± 0.064 | 0.892 ± 0.034 | 1.38 ± 0.27 | 1.25 ± 0.21 | 0.997 (active)
16 | O=C1NC(=O)N(c2ccccc2F)C(=O)C1=Cc1ccc(OCc2ccc([N+](=O)[O-])cc2)c(Cl)c1 | 0.917 ± 0.072 | 1.03 ± 0.068 | 0.894 ± 0.057 | 0.916 ± 0.049 | 1.22 ± 0.15 | 1.02 ± 0.065 | 1.01 (active)
17 | COc1cc(C2c3cc4c(cc3C(O)C3COC(=O)C23)OCO4)cc(OC)c1OC (stereo unspecified) | 1.37 ± 0.41 | 0.807 ± 0.077 | 1.08 ± 0.1 | 0.688 ± 0.021 | 1.19 ± 0.17 | 1.51 ± 0.22 | 0.967 (active)

Row | SMILES | NF-kB reporter [1, 4] | NF-kB reporter ([1]; agonist: LPS 0.1 ug/mL) | NF-kB reporter ([1]; agonist: MPLA […]) | IRF reporter ([2]; agonist: 3'3'-cGAMP 10 ug/mL) | IRF reporter ([2]; agonist: LPS 0.1 ug/mL) | IRF reporter ([2]; agonist: MPLA […]) | viability score [3]
18 | COc1ccc(CN2CCNCC2)c(OC)c1OC.Cl.Cl | 1.26 ± 0.18 | 1.06 ± 0.16 | 1.45 ± 0.53 | 0.921 ± 0.042 | 1.29 ± 0.28 | 1.27 ± 0.13 | 0.989 (active)
19 | Cc1ccccc1C(=O)Nc1cc(Cl)c([N+](=O)[O-])cc1Cl | 1.05 ± 0.061 | 0.897 ± 0.078 | 0.973 ± 0.029 | 0.997 ± 0.037 | 0.996 ± 0.11 | 0.988 ± 0.21 | 0.998 (active)
20 | CN1C(=O)COc2c(C(=O)NC3CN4CCC3CC4)cc(Cl)cc21.Cl (stereo unspecified) | 0.661 ± 0.054 | 0.831 ± 0.09 | 1.08 ± 0.089 | 0.997 ± 0.046 | 1.42 ± 0.26 | 1.71 ± 0.51 | 0.94 (active)
21 | Cc1cccc(COc2ccc(C=C3C(=O)NC(=S)NC3=O)cc2)c1 | 0.855 ± 0.07 | 0.875 ± 0.047 | 1.14 ± 0.099 | 0.844 ± 0.056 | 0.992 ± 0.093 | 0.969 ± 0.12 | 0.981 (active)
22 | O=C(O)c1nn(Cc2ccc(Cl)cc2Cl)c2ccccc12 | 0.833 ± 0.12 | 0.959 ± 0.14 | 0.943 ± 0.055 | 0.926 ± 0.033 | 1.04 ± 0.25 | 1.06 ± 0.18 | 1 (active)
23 | COc1ccc(C(CN(C)C)C2(O)CCCCC2)cc1 (stereo unspecified) [Prestw-1170] | 0.741 ± 0.12 | 1.17 ± 0.14 | 0.956 ± 0.074 | 0.916 ± 0.031 | 1.11 ± 0.22 | 1.37 ± 0.23 | 0.981 (active)
24 | CCNc1nc(Cl)nc(NC(C)C)n1 | 1.25 ± 0.097 | 0.873 ± 0.082 | 1.01 ± 0.094 | 1.01 ± 0.032 | 1.33 ± 0.21 | 1.49 ± 0.25 | 1.03 (active)
25 | CCNCC.O=C(O)Cc1ccccc1Nc1c(Cl)cccc1Cl | 1.16 ± 0.18 | 1.08 ± 0.38 | 0.993 ± 0.058 | 0.921 ± 0.034 | 1.21 ± 0.43 | 1.02 ± 0.11 | 0.993 (active)
26 | COc1ccc2c(c1O)-c1c(OC)c(OC)cc3c1C(C2)N(C)CC3 (stereo unspecified) | 0.618 ± 0.051 | 0.905 ± 0.088 | 1.1 ± 0.1 | 0.903 ± 0.046 | 1.29 ± 0.14 | 1.45 ± 0.17 | 1.04 (active)
27 | CC(C)c1ccc2c(c1O)CCC1C3=C(CCC21C)C(=O)OC3 (stereo unspecified) | 0.921 ± 0.072 | 0.815 ± 0.11 | 0.986 ± 0.093 | 0.939 ± 0.029 | 1.11 ± 0.19 | 1.23 ± 0.26 | 1.03 (active)
28 | Cc1noc(C)c1CC(=O)N1CCCSCC1CN1CCCC1 (stereo unspecified) | 0.943 ± 0.093 | 1.03 ± 0.083 | 0.906 ± 0.04 | 1.1 ± 0.065 | 1.09 ± 0.11 | 0.972 ± 0.14 | 1 (active)
29 | Cc1cc(C(=O)N2C3CCC2c2cncnc2C3)c(C)o1 (stereo unspecified) | 1.03 ± 0.087 | 1.06 ± 0.092 | 1 ± 0.036 | 0.974 ± 0.066 | 0.94 ± 0.06 | 0.832 ± 0.13 | 0.999 (active)
30 | c1ccc2c(c1)Nc1ccccc1S2 | 1.02 ± 0.25 | 0.934 ± 0.048 | 0.881 ± 0.11 | 0.778 ± 0.026 | 1.31 ± 0.25 | 1.32 ± 0.13 | 0.939 (active)
31 | CC(C)NC(C)C(O)c1ccc2c(c1)CCCC2.Cl (stereo unspecified) | 0.838 ± 0.066 | 1 ± 0.086 | 1.1 ± 0.038 | 0.818 ± 0.091 | 1 ± 0.099 | 0.891 ± 0.23 | 0.994 (active)
32 | CCCC(=O)c1ccc(N2CCN(C)CC2)c(F)c1 | 0.956 ± 0.097 | 0.876 ± 0.1 | 0.906 ± 0.088 | 1.02 ± 0.056 | 1.22 ± 0.17 | 1.27 ± 0.24 | 1.03 (active)
33 | O=C1NC(=O)C(=CNc2ccccc2C(F)(F)F)C(=O)N1 | 1.13 ± 0.11 | 0.946 ± 0.11 | 1.04 ± 0.1 | 1.02 ± 0.034 | 1.21 ± 0.24 | 1.2 ± 0.2 | 1.02 (active)
